According to PubChem BioAssay AID651813 (National Center for Advancing Translational Sciences (NCATS), 2012):
The whole screen tested about 2,100 compounds, of which about 1,100 (52%) were called active. About 27% were inconclusive and are not listed. The set was probably picked from earlier hits. The list shows a part of the results. Values without a mark were called inactive. The call rests on the fitted dose curve; in most records, active means well fitted inhibition curve with a large enough effect; inconclusive means small, poorly fitted or top-dose-only effect; inactive means no such curve, though single readings can be large or run the other way.

Biological target: DNA dC->dU-editing enzyme APOBEC-3G (Homo sapiens) (UniProt Q9HC16)
Assay: qHTS for inhibitors of Vif-A3G interactions: Cherry picks counterscreen;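 further: hits raise yellow fluorescence by blocking Vif-driven A3G-eYFP degradation; nearly all actives have a fitted effect of over 70% in size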;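 on max response: max response given as percent of control signal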
Conditions: HeLa A3G-eYFP + Vif (tagged APOBEC3G with the HIV-1 protein that degrades it), eYFP fluorescence, 24 h
Outline: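 Readout is eYFP fluorescence (488 nm excitation, 500-530 nm emission) measured on Acumen Explorer after 24 h compound exposure, several concentrations, at 37 deg C. Cells: HeLa stably co-expressing Vif and C-terminally eYFP-tagged A3G; MG132 positive control.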
Potency means the concentration at half of the fitted maximal effect.

Chain of DNA dC->dU-editing enzyme APOBEC-3G (Homo sapiens) (Q9HC16 whole entry, looked up): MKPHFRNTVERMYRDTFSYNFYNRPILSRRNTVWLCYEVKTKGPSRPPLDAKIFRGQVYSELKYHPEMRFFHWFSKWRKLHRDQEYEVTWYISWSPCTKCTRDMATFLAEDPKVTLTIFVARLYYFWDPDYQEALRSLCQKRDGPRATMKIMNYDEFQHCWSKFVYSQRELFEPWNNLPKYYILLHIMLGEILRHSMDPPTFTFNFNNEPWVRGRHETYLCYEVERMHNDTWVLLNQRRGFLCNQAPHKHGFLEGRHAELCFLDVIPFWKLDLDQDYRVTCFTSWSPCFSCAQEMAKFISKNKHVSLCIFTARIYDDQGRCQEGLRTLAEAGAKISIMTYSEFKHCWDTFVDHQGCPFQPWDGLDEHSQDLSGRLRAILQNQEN

Row | Structure (SMILES) | Potency | max response [%]
1 | O=C1N/C(=N\N=C\c2ccco2)SC1Cc1ccccc1[N+](=O)[O-] (stereo not given) | – | -1.06
2 | COC(=O)c1cc(C(=O)N2CCN(c3ccccc3OC)CC2)cc([N+](=O)[O-])c1 | 1.12 µM (active) | –
3 | Cc1ccccc1NC(=O)c1ccc2c(c1)c(C)c(C)n2Cc1ccccc1 | 2.91 µM (active) | –
4 | O=C(O)CSc1cc(NS(=O)(=O)c2cccc([N+](=O)[O-])c2)c2ccccc2c1O | – | -17.9
5 | CN(C)c1ccc(Nc2nc3ccccc3n3nnnc23)cc1 | – | -13.6
6 | COc1ccc(/C=N/NC(=O)c2cc(OC)c(OC)c(OC)c2)cc1CN1CCc2cc(OC)c(OC)cc2C1C (stereo not given) | 12.5 µM (active) | –
7 | Cc1ccc(C2=NN(C(=O)c3cccs3)C(c3ccccc3O)C2)cc1 (stereo not given) | – | 20.9
8 | CC(C)CCNC(=O)c1ccc2c(c1)NC(=O)C(CS(=O)(=O)Cc1cccc(Br)c1)N2 (stereo not given) | – | 2.76
9 | COc1ccc(N2CC(C(=O)N/N=C/c3ccc(C)cc3)CC2=O)cc1 (stereo not given) | 7.04 µM (active) | –
10 | N#Cc1ccc(-c2cccnc2)nc1SCC(=O)c1ccccc1 | 2.91 µM (active) | –
11 | O=C1NC(=Nc2ccccc2Cl)S/C1=C\c1cc([N+](=O)[O-])ccc1O | – | -33
12 | COc1cccc(-c2ccc3c(N)c(C(=O)c4ccc(Br)cc4)sc3n2)c1 | 20.6 µM (active) | –
13 | CC[n+]1cc(C)ccc1/C=C/c1ccc(N(C)C)cc1 | 17.7 µM (active) | –
14 | CN(/N=C/c1ccc(-c2ccc([N+](=O)[O-])cc2)o1)c1ccccc1 | 1.16 µM (active) | –
15 | COc1ccc(N=Cc2c(O)n(-c3cccc(C)n3)c(=O)c3ccccc23)c(OC)c1 | 6.51 µM (active) | –
16 | O=C(Nc1ccccc1-c1nc2ccccc2[nH]1)c1ccc(N2C(=O)CCC2=O)cc1 | 18.4 µM (active) | –
17 | COc1ccc(S(=O)(=O)N2CCN(C(=O)c3ccc([N+](=O)[O-])o3)CC2)cc1 | – | -0.426
18 | CN(C)CCCN(C(=O)/C=C/c1cccs1)c1nc2ccc(F)cc2s1 | – | -22.2
19 | Cc1cccc(-c2noc(-c3ccc(NCc4ccco4)c([N+](=O)[O-])c3)n2)c1 | 20.6 µM (active) | –
20 | O=C(C[n+]1cccc2cc(Cl)ccc21)c1ccc2ccccc2c1 | 23.1 µM (active) | –
21 | CCCN1C=CC(=CC=C(C#N)C#N)C=C1 | 9.94 µM (active) | –
22 | CCN(CC)c1ccc(/C=C/c2ccnc3ccccc23)cc1 | 14.6 µM (active) | –
23 | Cc1c(C(=O)Nc2cccnc2)oc2ccc(Br)cc12 | 12.5 µM (active) | –

Row | Structure (SMILES) | Potency | max response [%]
24 | CCOC(=O)c1c(-c2ccc(C)cc2)csc1NC(=O)/C(C#N)=C/c1ccc(O)c(OC)c1 | – | 57.5
25 | COc1ccccc1-c1nnc2sc(-c3cc4ccccc4o3)nn12 | 1.98 µM (active) | –
26 | Cc1ccc(-c2cc(NC=O)c3ncc(-c4cccc(C(=O)N(C)C)c4)n3c2)cc1 | 8.86 µM (active) | –
27 | COc1cccc(/C=N/n2c(C3CCCCC3)n[nH]c2=S)c1O | – | 12.3
28 | Cc1cc(C)n2nc(C(=O)N/N=C/c3c4ccccc4cc4ccccc34)nc2n1 | 15.8 µM (active) | –
29 | COc1ccc(NC(=O)C2(C)Cc3c(-c4cccc(C(N)=O)c4)ccnc3O2)cc1 (stereo not given) | 4.44 µM (active) | –
30 | Cc1cccc(CN2C(=O)N/C(=C/c3ccc(C)s3)C2=O)c1 | 6.27 µM (active) | –
31 | CC(C)(C)C(=O)c1sc2nc(-c3cccs3)cc(C(F)(F)F)c2c1N | 0.731 µM (active) | –
32 | ClCC1NCC(c2ccccc2Cl)c2c1[nH]c1ccccc21 (stereo not given) | – | -28
33 | CN1C(=O)/C(=C\c2ccc(N(C)C)cc2)OC1=S | 2.8 µM (active) | –
34 | COc1ccc(/C=N/NC(=O)c2[nH]nc3c2CCc2ccccc2-3)cc1OC | 3.96 µM (active) | –
35 | CCN(CC)c1ccc(/C=c2/sc3nnc(-c4ccccc4C)n3c2=O)cc1 | 23.1 µM (active) | –
36 | COc1ccc(S(=O)(=O)N2c3ccccc3OCC2CC(=O)O)cc1 (stereo not given) | 12.5 µM (active) | –
37 | O=C1OCC2=C1C(c1ccc3c(c1)OCO3)c1cc3c(cc1O2)OCO3 (stereo not given) | 2.23 µM (active) | –
38 | COc1c(-c2ccc(O)c(O)c2)oc2cc(O)cc(O)c2c1=O | 7.9 µM (active) | –
39 | COc1cccc(-c2cnc3c(NC=O)cc(-c4cc(OC)c(OC)c(OC)c4)cn23)c1 | 9.94 µM (active) | –
40 | O=C(Nc1ccc(Cl)cc1)Nc1ccon1 | – | -27.2
41 | Cc1nc2c3cc(F)ccc3n(Cc3ccccc3)c2s1 | 7.04 µM (active) | –
42 | CCOC(=S)SCC(=O)N1CCc2cc(OC)ccc2C1C1C(=O)CCCC1=O (stereo not given) | 14 µM (active) | –
43 | O=C(NC(=S)Nc1ccc(-c2ccccc2)cc1)c1ccccc1 | – | 2.13
44 | Cc1cccc(N2CCN(C(=O)c3cccc(N4CCCC4=O)c3)C(C)C2)c1 (stereo not given) | 14 µM (active) | –
45 | CSc1nsc(/C=C/Nc2ccc(F)cc2)c1C#N | 16.4 µM (active) | –
